Results reported in PubChem BioAssay AID686978 (National Center for Advancing Translational Sciences (NCATS), 2013).
The whole screen tested about 420,000 compounds, of which about 64,000 (15%) were called active. Roughly 27% stayed inconclusive and do not appear here. The call rests on the fitted dose curve; in most records, active means well fitted inhibition curve with a large enough effect; inconclusive means small, poorly fitted or top-dose-only effect; inactive means flat fitted curve, though single readings scatter. A selection follows. A call without a number means that no potency is given here.

Experiment: qHTS for Inhibitors of human tyrosyl-DNA phosphodiesterase 1 (TDP1): qHTS in cells in absence of CPT; further: nearly all actives have a fitted effect of over 55% in size
Settings: DT40 Tdp1-/- hTDP1 cells, no CPT, ATP luminescence, 48 h; activity change, negative = growth inhibition: at 46.2 µM (top of the series)
Method in brief: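 Cells were dispensed at 400 per well, compounds added by pin tool, plates incubated ≥48 hr at 37 °C, then CellTiter-Glo added for 30 min at room temperature before luminescence reading. Line: DT40 Tdp1-/- complemented with hTDP1; camptothecin omitted.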
Potency means the concentration at half of the fitted maximal effect.

Row | Compound | Potency
1 | NS(=O)(=O)c1cccc(NC(=O)CC23CC4CC(CC(Br)(C4)C2)C3)c1 | inactive
2 | O=C(CN1CCOCC1)Nc1c(-c2ccccc2)c2cc(Br)ccc2[nH]c1=O | inactive
3 | COc1ccc(C(CNC(=O)CSc2ccccc2)N2CCOCC2)cc1 (centres undefined) | inactive
4 | O=C1C(Cl)=C(Oc2ccccc2)C(=O)c2ccccc21 | 0.259 µM (active)
5 | COc1ccc(C(=O)NCC(=O)N/N=C/c2ccc([N+](=O)[O-])s2)cc1OC | 16.4 µM (active)
6 | Cc1cccc(NC(=O)CSc2nnc(NC(=O)CN3CCOCC3)s2)c1 | inactive
7 | O=C(CCN1CCCCC1)N=Nc1c(O)[nH]c2ccccc12 | 23.1 µM (active)
8 | NNC(=O)c1cccc(COCC(F)(F)C(F)F)c1 | inactive
9 | CN(C)c1nc(N)nc(CSc2ccccn2)n1 | inactive
10 | O=C1CCNCCN1[C@H](CO)Cc1ccccc1 | inactive
11 | CC(=O)Nc1ccc(S(=O)(=O)NNC(=O)CCc2ccccc2)cc1 | inactive
12 | CC(NC(=O)COC(=O)c1ccc2c(c1)OCO2)c1ccccc1 (centres undefined) | inactive
13 | Cc1cccc(C)c1NC(=O)C(c1ccccc1)N1CC(=O)Nc2ccccc21 (centres undefined) | inactive
14 | CCc1nnc(NC(=O)C2CCN(C(=O)c3ccccc3C)CC2)s1 | inactive
15 | Cc1ccc(-n2ccc(=O)c(C(=O)O)n2)cc1 | inactive
16 | COc1ccc(CC2(CO)CCN(Cc3cnn(C)c3)CC2)cc1 | inactive
17 | CCCCCn1c(CCNC(=O)c2ccc(F)cc2)nc2ccccc21 | 18.4 µM (active)
18 | COc1ccccc1C(=O)NN1C(=O)C2C3C=CC(O3)C2C1=O (centres undefined) | inactive
19 | COc1ccc(N2C(=O)CCC(C(=O)N(C)C3CCCCC3)C2c2ccc(OC)c(OC)c2)cc1 (centres undefined) | inactive
20 | O=C(Nc1ccccc1F)c1ccc2c(c1)OCO2 | inactive
21 | COc1ccccc1N(CC(=O)N1CCCCC1)S(=O)(=O)c1ccccc1 | inactive
22 | Cc1cc2c(cc1C)[n+](C)cn2CC(O)COCC1CC=CCC1 (centres undefined) | 1.84 µM (active)
23 | Cc1nnc(NC(=O)CSc2nccn2-c2cccc(C)c2C)s1 | 3.26 µM (active)
24 | CNC(=S)N1CCC(NC(=O)C(Cc2ccc(F)cc2)NC(C)=O)CC1 (centres undefined) | inactive
25 | Cc1ccc(NC(=O)CN(C)S(=O)(=O)c2cnc[nH]2)cc1C | inactive
26 | COc1ccc(S(=O)(=O)NCCc2c[nH]c3ccccc23)cc1OC | inactive

Row | Compound | Potency
27 | COc1ccccc1N(CC(=O)N/N=C(\C)c1ccccc1O)S(=O)(=O)c1ccc(C)cc1 | 1.64 µM (active)
28 | Cn1c2ccccc2c2c(C(=O)N3CCN(c4ccc(F)cc4)CC3)cn(C3CCCC3)c(=O)c21 | 23.1 µM (active)
29 | Cc1cc(Br)ccc1NC(=S)NC1CCCC1 | inactive
30 | Cc1c(C#N)c2ncn(CC#N)c(=O)c2n1-c1ccccc1 | inactive
31 | CCN1CCN(C(=O)C2(NC(=O)Nc3cccc(F)c3)CCCCC2)CC1 | inactive
32 | Clc1ccc(Nc2ncnc3c2nnn3Cc2ccccc2)cc1 | inactive
33 | Cc1ccc(OCC(=O)NCCCNC(=O)c2ccco2)cc1C | inactive
34 | CCOc1ccc(CN2CCN(CCCc3ccccc3)C(CCO)C2)cc1 (centres undefined) | 20.6 µM (active)
35 | O=c1cc(-c2ccccc2)[nH]c2cc(F)ccc12 | 1.03 µM (active)
36 | Nc1ccc(C(=O)N2CCN(S(=O)(=O)c3ccc(Cl)cc3)CC2)cc1[N+](=O)[O-] | inactive
37 | Cc1nc(SCC(=O)NC2CCCC2)[nH]c(=O)c1C | inactive
38 | CC(C)(C)NC(=O)NC(=O)COC(=O)C1(C)CC1(Cl)Cl (centres undefined) | inactive
39 | COCCCN(C(=O)Cn1ncc2c(=O)oc3ccc(C)cc3c21)C(C)c1ccncc1 (centres undefined) | inactive
40 | O=C(NCCCn1ccnc1)/C(=C\c1ccccc1F)NC(=O)c1ccccc1 | inactive
41 | CC(C)C(c1nnnn1C1CCCCC1)N1CCN(C(=O)c2ccco2)CC1 (centres undefined) | inactive
42 | COC(=O)c1sccc1NS(=O)(=O)c1ccc(F)cc1F | inactive
43 | O=C(C1Cc2ccccc2CN1C(=O)c1ccco1)N1CCN(c2ccccc2)CC1 (centres undefined) | inactive
44 | CN(C)CCCN(C(=O)COc1ccccc1)c1nc2c(Cl)cccc2s1 | inactive
45 | O=C(c1cccs1)c1cn(CCOc2ccc(Cl)cc2)c2ccccc12 | 7.31 µM (active)
46 | COc1ccc(CN2CCC3(CCC(CNC(=O)c4ccco4)O3)CC2)cc1OC (centres undefined) | inactive
47 | CC(=O)c1cccc(NC(=O)c2cc(C)nn2-c2ccccc2)c1 | inactive
48 | O=C(CN1CCN(c2ccccn2)CC1)N1CCc2ccccc21 | inactive
49 | CN(C)C(CNC(=O)CCCOc1ccccc1)c1ccco1 (centres undefined) | inactive
50 | C=CCn1c(SCc2c(C)noc2C)nc2sc3c(c2c1=O)CCC(C)C3 (centres undefined) | 16.4 µM (active)
51 | Cc1ccc2oc(=O)c3cnn(CC(=O)NCc4ccccc4Cl)c3c2c1 | inactive
52 | Cc1ccc(C(=O)Nc2nnc(-c3ccncc3)s2)o1 | inactive

Row | Compound | Potency
53 | CCC(=O)c1c[nH]c(C(=O)NCC2CCCO2)c1 (centres undefined) | inactive
54 | COc1ccc(S(=O)(=O)N2CCN(C)CC2)c(C)c1 | inactive
55 | COc1ccc(NC(=O)CC(NC(C)c2ccccc2)C(=O)O)cc1 (centres undefined) | inactive
56 | Cc1cc(C(=O)CC#N)c(C)n1CC(F)(F)F | inactive
57 | O=C(NCCc1ccccc1)c1ccc(OCCOc2ccccc2)cc1 | inactive
58 | Cc1ccc(-c2nnc(SCc3ccccc3C)o2)cc1 | inactive
59 | CCn1cc(CN2CCC(n3nccc3NC(=O)CCCc3ccccc3)CC2)c(C)n1 | inactive
60 | COC(=O)c1ccc(NC(=O)CCc2c(C)nc3c(c(C)nn3-c3ccc(C)cc3)c2C)cc1 | 6.51 µM (active)
61 | COc1ccc(C(=S)Nc2ccccc2)cc1 | inactive
62 | CCOC(=O)c1ccc2[nH]c3c(c2c1)CCCC3NC=O (centres undefined) | inactive
63 | CCc1ccc(NC(=O)CN2C(=O)CSC2=O)cc1 | inactive
64 | Cc1ccc(S(=O)(=O)N(CC(=O)NCCSC2CCCCC2)c2ccccc2F)cc1 | 18.4 µM (active)
65 | O=c1c2ccccc2nc2n1C(CSCc1ccccc1)CS2 (centres undefined) | 6.51 µM (active)
66 | COCCNC(=O)CSc1nc2sccc2c(=O)n1-c1ccccc1 | inactive
67 | CSc1ncc(C(=O)NCc2ccccc2Cl)c(C(F)(F)F)n1 | inactive
68 | O=C1c2ccncc2C(=O)N1C1CCCCC1 | inactive
69 | COc1cc2nc(N3CCCN(C)CC3)nc(NC3CC3)c2cc1OC | 10 µM (active)
70 | CCCOn1c(-n2nc(C)cc2C)nc2ccccc2c1=O | inactive
71 | Nc1ccc2nc3c(=O)[nH]c(=S)[nH]c3nc2c1 | inactive
72 | COCC(=O)Nc1cc(C(=O)OC)cc(C(=O)OC)c1 | inactive
73 | Cc1cc(NC(=O)c2ccc(-c3ccc(Cl)cc3)o2)cc(-c2nc3ncccc3o2)c1O | inactive
74 | COc1cccc(/C=C2\SC(=N)N(c3ccc(F)cc3)C2=O)c1 | inactive
75 | COc1ncc2nc(-c3ccc(Cl)cc3)c(=O)n(C)c2n1 | inactive
76 | CCOC(=O)C1CCN(C(=O)/C=C/c2cc(OC)c(OC)c(OC)c2)CC1 | inactive
77 | Cc1ccc(NS(=O)(=O)c2ccc(N/N=C/c3ccccc3OCC(=O)O)c([N+](=O)[O-])c2)c(C)c1 | inactive
78 | CCC(C(=O)NC1CCCC1)N(C(=O)Cn1nnc(-c2ccc(C)o2)n1)c1ccc(OC)c(OC)c1 (centres undefined) | inactive

Row | Compound | Potency
79 | CCN(CC(=O)Nc1cc(Cl)ccc1C)C(=O)CN1C(=O)NC2(CCCC2)C1=O | inactive
80 | O=S(=O)(Nc1ccc(OC(F)(F)F)cc1)c1cccc2nonc12 | inactive
81 | O=C(Nc1ccc([N+](=O)[O-])cc1)OCCc1ccccn1 | inactive
82 | CC(NCCc1ccc(S(N)(=O)=O)cc1)C(=O)NCc1ccccc1 (centres undefined) | inactive
83 | CCc1cccc(NC(=O)CCCN2C(=O)C(c3ccccc3)Oc3cccnc32)c1 (centres undefined) | inactive
84 | COc1ccc(OC)c(-n2cc3c(=O)n(C)c(=O)n(C)c3c2)c1 | 14.6 µM (active)
85 | C=C1C([C@@]2(C)C(OC(C)=O)CC(=O)O[C@@](C)(COC(C)=O)C2CC(=O)OC)C(OC=O)C(OC(=O)C(O)C(C)CC)[C@]2(C)C(c3ccoc3)CC(=O)C12O (some centres undefined) | 4.61 µM (active)
86 | COc1ccc(NC(=O)Cn2c(-c3ccc(OC)cc3)cn(-c3ccc(C)cc3)c2=O)cc1 | inactive
87 | COc1ccc2[nH]cc(CCNc3nc(-c4cccc(NS(C)(=O)=O)c4)nc4ccccc34)c2c1 | 13 µM (active)
88 | Cc1ccc(/C=C/C(=O)Nc2ccc([N+](=O)[O-])c(NC(=O)/C=C/c3ccc(C)o3)c2)o1 | 11.6 µM (active)
89 | CCN(C(=O)Cc1c(C(=O)O)n(CC)c2ccccc12)c1ccccc1C | inactive
90 | COC(=O)Cc1ccc(NC(=S)NCc2ccco2)cc1 | inactive
91 | CC(C)Oc1ccc(CCC(=O)NNC(=S)NCc2ccccc2)cc1 | inactive
92 | COC(=O)[C@@H]1C[C@@]2(O)[C@H](O)[C@H](O)[C@H](O)C[C@H]2N1Cc1ccc(C)s1 | inactive
93 | CC(C)(C)OC(=O)N/N=C/c1ccc(C(=O)O)cc1 | inactive
94 | COc1ccccc1N(CC(=O)NC1CCCC1)C(=O)C1(C)CC(=O)N=C2C=CC(C)=CN21 (centres undefined) | inactive
95 | NC(=O)c1ncc(C(F)(F)F)cc1Oc1ccc(F)cc1 | inactive
96 | CCCCCCCCCCOC(=O)Cn1c(COc2ccc(C)cc2)[n+](C)c2ccccc21 | 3.26 µM (active)
97 | Cc1ccccc1-c1nc(SCC(=O)N(C)c2ccccc2)c2c(=O)n(C)c(=O)n(C)c2n1 | 9.2 µM (active)
98 | O=S(=O)(c1ccccc1)c1nc(-c2ccc(Cl)cc2Cl)oc1N1CCCCC1 | 13 µM (active)
99 | CC(C)(C)NC(=O)NCc1ccco1 | inactive
100 | Cc1ccc2c(c1)C1CN(C)CCC1N2C(=O)c1ccccc1NS(=O)(=O)c1ccc(F)cc1C (centres undefined) | inactive
101 | O=C1C[C@@H]2c3c(cccc3CN1Cc1ccccc1)C[C@@H](O)[C@H]2O | inactive
102 | Cc1nc(SCC(=O)N2CCN(c3ccccc3)CC2)[nH]c(=O)c1C | inactive
103 | CC(C)NC(=O)C(c1ccc(F)cc1)N(C(=O)CCC(=O)Nc1ccccn1)c1ccccc1F (centres undefined) | inactive
104 | C/C(=N\NC(N)=S)c1ccncc1 | inactive
